Measured values: PubChem BioAssay AID1159580 (chemical genetic matrix, 2015)
Out of some 5,500 compounds screened, about 2,000 (36%) were called active. About 18% were inconclusive and are not listed. Rule as the data show it: active = normalized growth mostly below about 0.91 (no sharp cut-off); inconclusive = no clear call, values can overlap the other calls; inactive = mostly above about 0.92. The list shows a part of the results.

Assay: chemical genetic growth profiling, strain panel (AID 1159580);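 also: tested at 20 µM; growth read once vehicle control cultures reached saturation at 30 °C; 1 = growth at the plate median or of vehicle wells; lower values mean less growth of the strain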
Settings: growth OD
[1] = S. cerevisiae deletion strains, locus YDR150W, strain NUM1, hits give low values
[2] = S. cerevisiae deletion strains, locus YGR078C, strain PAC10, hits give low values
[3] = S. cerevisiae deletion strains, locus YMR307W, strain GAS1, hits give low values
[4] = S. cerevisiae deletion strains, locus YNL153C, strain GIM3, hits give low values
[5] = S. cerevisiae deletion strains, locus YNL322C, strain KRE1, hits give low values

Measured: normalized growth

O=C(O)CCC(=O)N1CCCC1C(=O)O (stereo not given)
inactive: S. cerevisiae deletion strains, locus YAL040C, strain CLN3, hits give low values 1.03 | S. cerevisiae deletion strains, locus YCL061C, strain MRC1 (second series), hits give low values 1 | [1] 0.998 | S. cerevisiae deletion strains, locus YDR363W, strain ESC2, hits give low values 1.02 | S. cerevisiae deletion strains, locus YER002W, strain NOP16, hits give low values 1.01 | [2] 0.979 | S. cerevisiae deletion strains, locus YJR075W, strain HOC1, hits give low values 1.03 | S. cerevisiae deletion strains, locus YMR263W, strain SAP30, hits give low values 1.01 | [3] 0.972 | S. cerevisiae deletion strains, locus YNL128W, strain TEP1, hits give low values 0.999 | [4] 1.24 | S. cerevisiae deletion strains, locus YNL175C, strain NOP13, hits give low values 0.991 | S. cerevisiae deletion strains, locus YNL197C, strain WHI3, hits give low values 0.993 | S. cerevisiae deletion strains, locus YNL224C, strain SQS1, hits give low values 0.992 | [5] 1.02 | S. cerevisiae deletion strains, locus YOR083W, strain WHI5 (second series), hits give low values 0.989

O=C(O)c1cc(O)ccc1O
inactive: S. cerevisiae deletion strains, locus YAL013W, strain DEP1, hits give low values 0.986 | S. cerevisiae deletion strains, locus YBR021W, strain FUR4, hits give low values 0.948 | S. cerevisiae deletion strains, locus YBR229C, strain ROT2, hits give low values 0.992 | S. cerevisiae deletion strains, locus YCL029C, strain bik1, hits give low values 0.994 | S. cerevisiae deletion strains, locus YDL035C, strain GPR1, hits give low values 0.995 | S. cerevisiae deletion strains, locus YDL074C, strain BRE1, hits give low values 0.978 | S. cerevisiae deletion strains, locus YDL101C, strain DUN1, hits give low values 0.999 | S. cerevisiae deletion strains, locus YDL185W, strain tfp1, hits give low values 1 | S. cerevisiae deletion strains, locus YDL192W, strain arf1, hits give low values 0.993 | S. cerevisiae deletion strains, locus YDR101C, strain arx1, hits give low values 0.965 | [1] 0.993 | S. cerevisiae deletion strains, locus YDR162C, strain NBP2, hits give low values 1.01 | S. cerevisiae deletion strains, locus YDR318W, strain mcm21, hits give low values 1.01 | S. cerevisiae deletion strains, locus YDR388W, hits give low values 0.989 | S. cerevisiae deletion strains, locus YDR502C, strain sam2, hits give low values 0.989 | S. cerevisiae deletion strains, locus YEL061C, strain CIN8, hits give low values 0.998 | S. cerevisiae deletion strains, locus YER110C, hits give low values 0.981 | S. cerevisiae deletion strains, locus YER155C, strain BEM2, hits give low values 0.996 | S. cerevisiae deletion strains, locus YER167W, strain BCK2, hits give low values 0.988 | S. cerevisiae deletion strains, locus YGL078C, strain dbp3, hits give low values 0.988 | S. cerevisiae deletion strains, locus YGL086W, strain mad1, hits give low values 0.975 | S. cerevisiae deletion strains, locus YGL248W, strain PDE1, hits give low values 1.02 | [2] 1.02 | S. cerevisiae deletion strains, locus YGR135W, strain pre9, hits give low values 1.01 | S. cerevisiae deletion strains, locus YGR252W, strain gcn5, hits give low values 1.12 | S. cerevisiae deletion strains, locus YHR030C, strain SLT2, hits give low values 0.989 | S. cerevisiae deletion strains, locus YHR079C, strain IRE1 (second series), hits give low values 0.986 | S. cerevisiae deletion strains, locus YHR094C, strain hxt1, hits give low values 0.99 | S. cerevisiae deletion strains, locus YHR129C, strain ARP1, hits give low values 0.994 | S. cerevisiae deletion strains, locus YHR200W, strain rpn10, hits give low values 0.989 | S. cerevisiae deletion strains, locus YIL066C, strain RNR3, hits give low values 0.985 | S. cerevisiae deletion strains, locus YIL073C, strain SPO22, hits give low values 0.976 | S. cerevisiae deletion strains, locus YIL125W, strain kgd1, hits give low values 0.987 | S. cerevisiae deletion strains, locus YIR030C, strain dcg1, hits give low values 1 | S. cerevisiae deletion strains, locus YJL095W, strain BCK1, hits give low values 1.03 | S. cerevisiae deletion strains, locus YJL134W, strain LCB3, hits give low values 0.984 | S. cerevisiae deletion strains, locus YJL168C, strain set2, hits give low values 0.998 | S. cerevisiae deletion strains, locus YJL187C, strain SWE1 (second series), hits give low values 1.01 | S. cerevisiae deletion strains, locus YJR043C, strain POL32, hits give low values 1.01 | S. cerevisiae deletion strains, locus YKL009W, strain mrt4, hits give low values 0.964 | S. cerevisiae deletion strains, locus YKL068W, hits give low values 0.992 | S. cerevisiae deletion strains, locus YKL085W, strain MDH1 (second series), hits give low values 1 | S. cerevisiae deletion strains, locus YKL085W, strain MDH1, hits give low values 1 | S. cerevisiae deletion strains, locus YKL190W, strain CNB1, hits give low values 0.997 | S. cerevisiae deletion strains, locus YKR001C, strain vps1, hits give low values 0.985 | S. cerevisiae deletion strains, locus YLR039C, strain RIC1, hits give low values 1.05 | S. cerevisiae deletion strains, locus YLR058C, strain SHM2, hits give low values 1 | S. cerevisiae deletion strains, locus YLR102C, strain apc9, hits give low values 0.987 | S. cerevisiae deletion strains, locus YLR262C, strain YPT6, hits give low values 1.05 | S. cerevisiae deletion strains, locus YLR268W, strain sec22, hits give low values 0.986 | S. cerevisiae deletion strains, locus YLR330W, strain CHS5, hits give low values 0.991 | S. cerevisiae deletion strains, locus YLR342W, strain FKS1 (second series), hits give low values 0.95 | S. cerevisiae deletion strains, locus YLR371W, strain rom2, hits give low values 0.989 | S. cerevisiae deletion strains, locus YLR418C, strain cdc73, hits give low values 1.05 | S. cerevisiae deletion strains, locus YML016C, strain PPZ1, hits give low values 0.995 | S. cerevisiae deletion strains, locus YML032C, strain rad52, hits give low values 1.01 | S. cerevisiae deletion strains, locus YML124C, strain tub3, hits give low values 1 | S. cerevisiae deletion strains, locus YMR078C, strain ctf18, hits give low values 0.992 | S. cerevisiae deletion strains, locus YMR223W, strain ubp8, hits give low values 1.04 | [3] 1.07 | S. cerevisiae deletion strains, locus YNL067W, strain RPL9B, hits give low values 1.01 | [4] 1.02 | S. cerevisiae deletion strains, locus YNL233W, strain BNI4, hits give low values 1 | S. cerevisiae deletion strains, locus YNL250W, strain rad50, hits give low values 0.976 | S. cerevisiae deletion strains, locus YNL271C, strain bni1, hits give low values 0.994 | S. cerevisiae deletion strains, locus YNL298W, strain CLA4, hits give low values 0.994 | S. cerevisiae deletion strains, locus YNL307C, strain MCK1, hits give low values 0.98 | [5] 1 | S. cerevisiae deletion strains, locus YNR052C, strain pop2, hits give low values 1 | S. cerevisiae deletion strains, locus YOL012C, strain htz1 1.12 | S. cerevisiae deletion strains, locus YOL147C, strain pex11, hits give low values 0.99 | S. cerevisiae deletion strains, locus YOR061W, strain CKA2, hits give low values 0.996 | S. cerevisiae deletion strains, locus YOR069W, strain VPS5, hits give low values 0.987 | S. cerevisiae deletion strains, locus YOR136W, strain idh2, hits give low values 0.995 | S. cerevisiae deletion strains, locus YOR144C, strain elg1, hits give low values 0.989 | S. cerevisiae deletion strains, locus YOR184W, strain ser1, hits give low values 1 | S. cerevisiae deletion strains, locus YOR316C, strain cot1, hits give low values 0.985 | S. cerevisiae deletion strains, locus YPL241C, strain CIN2, hits give low values 1 | S. cerevisiae deletion strains, locus YPR119W, strain clb2, hits give low values 0.994 | S. cerevisiae deletion strains, locus YPR141C, strain kar3, hits give low values 0.981 | S. cerevisiae deletion strains, locus YPR163C, strain tif3, hits give low values 0.999 | S. cerevisiae deletion strains, locus YPR167C, strain met16, hits give low values 1.01 | S. cerevisiae deletion strains, strain wtn01, hits give low values 0.943 | S. cerevisiae strains, strain wild type, hits give low values 0.994
